Records with an inconclusive call do not appear. Values without a mark were called inactive. Calls of active or inactive are those of the source. Calls follow the shape of the dose curve; as a rule, active = well fitted inhibition curve with a large enough effect; inconclusive = small, poorly fitted or top-dose-only effect; inactive = flat fitted curve, though single readings scatter.
Potency is read from the fitted curve at half-maximal effect.

This assay concerns Zika virus NS2B-NS3 protease. In words: Primary screen GU AMC qHTS for Zika virus inhibitors (AID 1347154). Also: nearly all actives have a fitted effect of over 70% in size.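 As to activity change, negative = inhibition: 0% = no-inhibitor control and -100% = no-enzyme control.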 The settings on record: Zika NS2B-NS3 unlinked protease, AMC fluorogenic substrate; series mostly up to 54.1 µM; activity change, negative = inhibition: at the top concentration. The method in brief: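 Fluorogenic AMC-substrate cleavage by noncovalent NS2B-NS3 protease complex (25 nM, pH 8.0 Tris buffer with Tween 20) followed for 15 minutes at room temperature (~20% conversion). Percent inhibition from ex340/em450 signal change, fitted by 4-parameter Hill equation.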
Consider `CC(C(=O)O)c1ccc(-c2ccccc2)c(F)c1` (stereo not drawn), for which the “activity change, negative = inhibition” value was -0.377%.

Consider `O=C1NC(=O)C(=Cc2ccc(-c3ccc(F)cc3)o2)S1`, for which the “activity change, negative = inhibition” value was -10.6%. With `NC(=O)[C@@H](CCC(F)(F)F)N(Cc1ccc(-c2ncon2)cc1F)S(=O)(=O)c1ccc(Cl)cc1`, the “activity change, negative = inhibition” value is -4.66%. On the same count and under the same terms, under `COc1ccc2cccc(CCNC(C)=O)c2c1` stands 5.42%; under `CCCCCNC(=O)N1CCC(CN(Cc2ccc(Cl)cc2)Cc2ccc([N+](=O)[O-])s2)C1` (stereo not drawn), -9.04%. Take `O=C(O)C=Cc1ccc(O)c(O)c1`: the “activity change, negative = inhibition” value is 16%. Consider `CO[C@H]1C[C@@H]2CC[C@@H](C)[C@@](O)(O2)C(=O)C(=O)N2CCCC[C@@H]2C(=O)O[C@H]([C@H](C)C[C@@H]2CC[C@H](OC(=O)C(C)(CO)CO)[C@H](OC)C2)CC(=O)[C@H](C)C=C(C)[C@@H](O)[C@@H](OC)C(=O)[C@H](C)C[C@H](C)C=CC=CC=C1C`, for which the “activity change, negative = inhibition” value is 6.27%. The same measure, in the same setting: under `Cc1cnc(C(=O)O)c[n+]1[O-]` stands 11.5%.

`CC(C)(C)COc1ccc(-n2cc(C(=O)O)cn2)cc1C#N`: the “activity change, negative = inhibition” value is -4.45%.

For the compound `O=C(O)c1cc(-c2ccccc2)nc2ccccc12`, the Potency entry is “inactive”. Take `COc1ccc(-c2oc3c(CC=C(C)C)c(OC4O[C@H](CO)[C@@H](O)[C@H](O)[C@@H]4O)cc(O)c3c(=O)c2OC2O[C@@H](C)[C@H](O)[C@@H](O)[C@@H]2O)cc1` (stereo partly drawn): the “activity change, negative = inhibition” value was -13%.

Regarding `COC[C@@H](c1ccc(C(F)(F)F)cc1)N1CCN(C2(C)CCN(C(=O)c3c(C)ncnc3C)CC2)C[C@H]1C`, the “activity change, negative = inhibition” value was -2.85%. Same read-out and setting: under `COc1ccc(-c2cc(=O)c3c(O)cc(O)cc3o2)cc1O` stands -5.97%. On to `C[N+]1(C)[C@@H]2CC(OC(=O)[C@H](CO)c3ccccc3)C[C@H]1[C@H]1O[C@@H]12` (stereo partly drawn), for which the “activity change, negative = inhibition” value is 10.2%. For the compound `CC(C)(C)c1cc(C(=O)O)c(NC(=O)Nc2ccc3[nH]ncc3c2)s1`, the “activity change, negative = inhibition” value is -16.9%. For `COC(=O)N[C@H](C(=O)N1CCC[C@@H]1c1ncc(-c2ccc(-c3ccc(-c4cnc([C@@H]5CCCN5C(=O)[C@@H](NC(=O)OC)C(C)C)[nH]4)cc3)cc2)[nH]1)C(C)C`, the Potency was 30.4 µM (active). As to `Cc1ccc(Nc2cc(-c3cccc(N4C(=O)c5ccccc5C4=O)c3)ncn2)cc1NS(C)(=O)=O`, the “activity change, negative = inhibition” value was 3.61%. For the compound `CON=C(C(=O)N[C@@H]1C(=O)N2C(C(=O)OCOC(=O)C(C)(C)C)=C(C=Cc3scnc3C)CS[C@H]12)c1csc(N)n1`, the “activity change, negative = inhibition” value is 12.5%. On the same count and under the same terms, under `C[C@H](NC(=O)c1sccc1OCc1ccc(Cl)cc1)c1ccccc1` stands -20.6%; under `CN(C)Cc1cccc(N=C(c2ccccc2)c2c(O)[nH]c3cc(C(=O)N(C)C)ccc23)c1`, -0.327%; under `CCC(=O)O[C@]1(C(=O)CO)CC[C@H]2[C@@H]3CCC4=CC(=O)CC[C@]4(C)[C@@H]3CC[C@@]21C`, -3.46%. Take `COc1cc(NC(=O)c2ccc(-c3ccc(Cl)cc3)o2)cc(OC)c1`: the “activity change, negative = inhibition” value was 7.29%.

With `NC[C@@H]1O[C@@H](O[C@H]2[C@@H](O)[C@H](O[C@@H]3[C@@H](O)[C@@H](N)C[C@H](N)[C@H]3O[C@H]3O[C@H](CN)[C@@H](O)[C@@H](O)[C@H]3N)O[C@H]2CO)[C@H](N)[C@@H](O)[C@@H]1O`, the “activity change, negative = inhibition” value was -2.67%. Regarding `NC(CO)(CO)CCc1ccc(Sc2cccc(OCc3ccccc3)c2)cc1Cl`, the “activity change, negative = inhibition” value was 4.67%. Still for that read-out and setting: under `CC(C)C(=O)Oc1ccc(CO)cc1[C@H](CCN(C(C)C)C(C)C)c1ccccc1` stands -2.22%; under `Nc1ncnc2c1nc(Cl)n2[C@@H]1O[C@H](CO)[C@@H](O)[C@@H]1O`, 5.15%; under `c1ccc2c(Cc3c[nH]c4ccccc34)c[nH]c2c1`, -6.38%. On to `O=C(O)Cc1cccc2ccccc12`, for which the Potency result is “inactive”. As for `Oc1ccc(C2=Cc3ccc(O)cc3OC2)cc1`, the “activity change, negative = inhibition” value was -0.671%. Still for that read-out and setting: for `CC=CCC=CCCC(=O)[C@H]1O[C@@H]1C(N)=O` the value was 4.44%; for `N#C[C@H]1C[C@H]2C[C@@H]2N1C(=O)[C@@H](N)C12CC3CC(CC(O)(C3)C1)C2`, -3.49%; for `O=C(CCN1CCN(C(=O)OCc2cc(Cl)cc(Cl)c2)CC1)c1ccc2[nH]c(=O)oc2c1`, 11.3%. On the same count and under the same terms, under `CCC(=O)NC[C@H](Cc1ccc(OCCc2nc(-c3ccccc3)oc2C)cc1)NC(C)=CC(=O)c1ccc(C(F)(F)F)cc1` stands -1.64%. Same read-out and setting: for `O=c1c(-c2ccc(O)cc2)coc2cc(OC3O[C@H](CO)[C@H](O)[C@H](O)[C@H]3O)cc(O)c12` (stereo partly drawn) the value was -18.5%; for `Cc1ccc(C(C)(O)c2nc3ccccc3s2)c(C)c1` (stereo not drawn), -3.95%; for `CC=CC[C@@H](C)C(=O)[C@H]1C(=O)N[C@@H](C(C)C)C(=O)N(C)CC(=O)N(C)[C@@H](CC(C)C)C(=O)N[C@@H](C(C)C)C(=O)N(C)[C@@H](CC(C)C)C(=O)N[C@@H](C)C(=O)N[C@H](C)C(=O)N(C)[C@@H](CC(C)C)C(=O)N(C)[C@@H](CC(C)C)C(=O)N(C)[C@@H](C(C)C)C(=O)N1C`, -8.07%. Regarding `CCC(CC)[C@H](NC(C)=O)[C@@H]1[C@H](O)[C@@H](C(=O)O)C[C@@H]1N=C(N)N`, the “activity change, negative = inhibition” value was 3.88%. On the same count and under the same terms, under `COc1ccc2c3c1OC1C[C@@H](O)C=C[C@@]31CCN(C)C2` (stereo partly drawn) stands -5.16%.
